According to PubChem BioAssay AID1159580 (chemical genetic matrix, 2015):
Several values for one entry are separate records, joined by “and”; a condition that tells them apart may be missing. Equal values may be shown once. About 2,000 (36%) of roughly 5,500 compounds were called active. Inconclusive results (about 18%) are left out. Rule as the data show it: active = normalized growth mostly below about 0.91 (no sharp cut-off); inconclusive = no clear call, values can overlap the other calls; inactive = mostly above about 0.92. Some of the results follow.

Assay: chemical genetic growth profiling, strain panel (AID 1159580);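 also: tested at 20 µM; growth read once vehicle control cultures reached saturation at 30 °C; 1 = growth at the plate median or of vehicle wells; lower values mean less growth of the strain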
Settings: S. cerevisiae deletion strains, growth OD

Measured: normalized growth

O=C1OC(=O)C2C3CCC(O3)C12 (stereo not given)
1 (inactive) and 0.875 (active): locus YJL095W, strain BCK1, stronger effect = lower value
inactive: locus YAL013W, strain DEP1, stronger effect = lower value 1.03 | locus YAL021C, strain ccr4, stronger effect = lower value 1.02 | locus YAL026C, strain drs2, stronger effect = lower value 1.02 | locus YAL030W, strain snc1, stronger effect = lower value 1.03 | locus YAL040C, strain CLN3, stronger effect = lower value 1 | locus YBL061C, strain skt5, stronger effect = lower value 1.01 | locus YBR009C, strain hhf1, stronger effect = lower value 1 | locus YBR021W, strain FUR4, stronger effect = lower value 0.947 | locus YBR023C, strain chs3, stronger effect = lower value 1.02 | locus YBR171W, strain sec66, stronger effect = lower value 1.02 | locus YBR229C, strain ROT2, stronger effect = lower value 1 | locus YBR231C, strain swc5, stronger effect = lower value 1 | locus YBR279W, strain paf1, stronger effect = lower value 1 | locus YCL011C, strain gbp2, stronger effect = lower value 1.01 | locus YCL016C, strain dcc1, stronger effect = lower value 1.03 | locus YCL029C, strain bik1, stronger effect = lower value 0.966 | locus YCL061C, strain MRC1 (second series), stronger effect = lower value 1 | locus YCL069W, strain vba3, stronger effect = lower value 0.994 | locus YCR088W, strain abp1, stronger effect = lower value 1.01 | locus YDL005C, strain med2, stronger effect = lower value 1.01 | locus YDL035C, strain GPR1, stronger effect = lower value 1.01 | locus YDL040C, strain nat1, stronger effect = lower value 1 | locus YDL074C, strain BRE1, stronger effect = lower value 1.01 | locus YDL101C, strain DUN1, stronger effect = lower value 1.01 | locus YDL134C, strain PPH21, stronger effect = lower value 1.02 | locus YDL185W, strain tfp1, stronger effect = lower value 0.937 | locus YDL192W, strain arf1, stronger effect = lower value 0.977 | locus YDR001C, strain nth1, stronger effect = lower value 1 | locus YDR069C, strain doa4, stronger effect = lower value 1.01 | locus YDR101C, strain arx1, stronger effect = lower value 0.982 | locus YDR137W, strain rgp1, stronger effect = lower value 1.06 | locus YDR150W, strain NUM1, stronger effect = lower value 1.03 and 1 | locus YDR159W, strain sac3, stronger effect = lower value 0.98 | locus YDR162C, strain NBP2, stronger effect = lower value 0.987 | locus YDR195W, strain ref2 0.975 | locus YDR297W, strain sur2, stronger effect = lower value 0.998 | locus YDR318W, strain mcm21, stronger effect = lower value 0.981 | locus YDR334W, strain swr1, stronger effect = lower value 0.992 | locus YDR335W, strain msn5, stronger effect = lower value 1.02 | locus YDR363W, strain ESC2, stronger effect = lower value 1.03 | locus YDR388W, stronger effect = lower value 0.956 | locus YDR392W, strain spt3, stronger effect = lower value 1.09 | locus YDR502C, strain sam2, stronger effect = lower value 0.966 | locus YEL003W, strain gim4, stronger effect = lower value 1.01 | locus YEL037C, strain rad23, stronger effect = lower value 1.02 | locus YEL061C, strain CIN8 (second series), stronger effect = lower value 1 | locus YEL061C, strain CIN8, stronger effect = lower value 1.02 | locus YER002W, strain NOP16, stronger effect = lower value 1.02 | locus YER015W, strain faa2, stronger effect = lower value 1.01 | locus YER016W, strain bim1, stronger effect = lower value 1.01 | locus YER110C, stronger effect = lower value 0.97 | locus YER111C, strain swi4, stronger effect = lower value 1.02 | locus YER155C, strain BEM2 (second series), stronger effect = lower value 1.02 | locus YER155C, strain BEM2, stronger effect = lower value 1.02 | locus YER167W, strain BCK2, stronger effect = lower value 1 | locus YFR010W, strain ubp6, stronger effect = lower value 0.967 | locus YGL078C, strain dbp3, stronger effect = lower value 0.98 | locus YGL086W, strain mad1, stronger effect = lower value 0.995 | locus YGL167C, strain pmr1, stronger effect = lower value 1.01 | locus YGL173C, strain kem1, stronger effect = lower value 1 | locus YGL227W, strain vid30, stronger effect = lower value 0.996 | locus YGL240W, strain doc1, stronger effect = lower value 0.981 | locus YGL248W, strain PDE1, stronger effect = lower value 1.01 | locus YGL253W, strain hxk2, stronger effect = lower value 1.03 | locus YGR078C, strain PAC10, stronger effect = lower value 1.03 | locus YGR135W, strain pre9, stronger effect = lower value 0.967 | locus YGR229C, strain SMI1, stronger effect = lower value 1.02 | locus YGR252W, strain gcn5, stronger effect = lower value 0.982 | locus YHR013C, strain ard1, stronger effect = lower value 1.05 | locus YHR027C, strain rpn1, stronger effect = lower value 1.04 | locus YHR030C, strain SLT2, stronger effect = lower value 1.01 and 0.877 | locus YHR079C, strain IRE1 (second series), stronger effect = lower value 0.98 | locus YHR079C, strain IRE1, stronger effect = lower value 0.919 | locus YHR094C, strain hxt1, stronger effect = lower value 0.98 | locus YHR129C, strain ARP1, stronger effect = lower value 1.03 | locus YHR142W, strain chs7, stronger effect = lower value 1.04 | locus YHR200W, strain rpn10, stronger effect = lower value 0.977 | locus YIL066C, strain RNR3, stronger effect = lower value 1.02 | locus YIL073C, strain SPO22, stronger effect = lower value 1.02 | locus YIL125W, strain kgd1, stronger effect = lower value 0.973 | locus YIR030C, strain dcg1, stronger effect = lower value 0.985 | locus YJL092W, strain hpr5, stronger effect = lower value 1.01 | locus YJL095W, strain BCK1 (second series), stronger effect = lower value 1.01 | locus YJL115W, strain asf1, stronger effect = lower value 1 | locus YJL129C, strain trk1, stronger effect = lower value 1.03 | locus YJL134W, strain LCB3, stronger effect = lower value 1.01 | locus YJL154C, strain vps35, stronger effect = lower value 0.999 | locus YJL164C, strain tpk1, stronger effect = lower value 1 | locus YJL166W, strain qcr8, stronger effect = lower value 0.99 | locus YJL168C, strain set2, stronger effect = lower value 0.984 | locus YJL187C, strain SWE1 (second series), stronger effect = lower value 1.01 | locus YJR043C, strain POL32, stronger effect = lower value 1 | locus YJR066W, strain TOR1, stronger effect = lower value 0.872 | locus YJR075W, strain HOC1, stronger effect = lower value 1.02
